# Measurements taken from the emibetuzumab library of Makowski et al. (2022).
# This is one part of the list. How many sequences the whole screen found active is unknown.
# B1: VH:VL chains; a variant is named by its letters at X, in order (parent)
# chain 1: QVQLVQSGAEVKKPGASVKVSCKASGYTFTDYXMHWVRQAPGQGLEWMGXVNPNXXXTTYNQKFEGRVTMTTDTSTSTAYMELRSLRSDDTAVYYCARXNXLDXWGQGTTVTVSS
# chain 2: DIQMTQSPSSLSASVGDRVTITCSVSSSVSSIYLHWYQQKPGKAPKLLIYSTSNLASGVPSRFSGSGSGTDFTLTISSLQPEDFATYYCQVYSGYPLTFGGGTKVEIK
# Variants of: B1
# Test: yeast display scFab, FACS + sequencing
# Conditions: with MET
# Outline: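 A yeast surface library of scFab variants carrying heavy-chain CDR mutations went through two magnetic enrichment rounds on Protein A beads coated with HGFR-Fc, then FACS. For sorting, cells were labelled for 3 h at room temperature with 1 nM HGFR-Fc and anti-Myc in PBSB containing 1% milk, and the top 50% of antigen-positive cells were gated. Input and round-3 sorted populations were deep sequenced in two replicates. A sequence was called an antigen binder if it appeared in both antigen-positive samples and a non-binder if it appeared only in the input.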
row,Variant,antigen binding call
1,VATGDDWV,no binding
2,SKGRSDVS,no binding
3,YRAGTAVS,binds
4,DRAGDAVS,no binding
5,DRAGDAVD,no binding
6,YRAGTAVD,binds
7,SAARDFWV,no binding
8,DKEGGDLA,no binding
9,YRKGASVD,binds
10,YRKGSSVD,binds
11,ATGGDDGF,no binding
12,DTTGSDWA,no binding
13,YERRSSAF,binds
14,YRRGGAAF,binds
15,SERRSSAF,no binding
16,DERRSSAF,no binding
17,VRRRGSAF,binds
18,YRKGASAF,binds
19,DGGRGDAF,no binding
20,DGTGGSGA chain 1 R67H,no binding
21,VRRRGSLF,binds
22,FRRRDAAF,no binding
23,YRRRGAAF,binds
24,YRRRGSAF,binds
25,DKGEGDGA,no binding
26,SKAGSDVA,no binding
27,FRTGSAWF,no binding

row,Variant,antigen binding call
1,FRGRGAWF,binds
2,YRTRGAWF,binds
3,YRGRSAWF,binds
4,YRGRGFWF,binds
5,DRGRDAWF,no binding
6,YKGRGFWA,no binding
7,YAGGDDAA,no binding
8,VEAGTAVA,no binding
9,YEGTGAVF,no binding
10,YAGRGDVF,no binding
11,YRGRGAWF,binds
12,YRGRGAVF,binds
13,VAREDDWA,no binding
14,YKRGSSVD,binds
15,VKRGSSVD,binds
16,DATTDSVD,no binding
17,VATTDSVD,no binding
18,YTRGASLD,no binding
19,VARGGSVD,no binding
20,AATTDSVD,binds
21,YTEEAAVD,binds
22,YTKTSSVD,no binding
23,YTRKSSVD,no binding
24,VKRGSFVD,no binding
25,DAGGGDWD,no binding
26,DAGGADVY,no binding
27,YATAADWD,no binding

row,Variant,antigen binding call
1,ATRTDDVF,no binding
2,DEGEDAGA,no binding
3,SEEGSDAS,no binding
4,YARGTAVD,no binding
5,YKRGSAVD,binds
6,YKRRDSVD,binds
7,YKTGDSVD,binds
8,YKRGSFVD,no binding
9,DGGTNSSA,no binding
10,DEGGTALA,no binding
11,SEGTGSGD,no binding
12,FGGEGDGA,no binding
13,YKRGGSWD,binds
14,YKTGDSWV,no binding
15,YKRGSSWD,binds
16,VKRATSWD,no binding
17,YKTGSSWD,binds
18,DGARNFGV,no binding
19,DTGANDWV,no binding
20,DATGGAAA,no binding
21,SAGRGDWD,no binding
22,SRGANAWD,no binding
23,SRGRGSWD,binds
24,SKGRGAWV,binds
25,SKAENAWV,no binding
26,SKGGSAWD,no binding
27,SKGRGAWD,binds

row,Variant,antigen binding call
1,SRGRGAWD,binds
2,SAGGGAWV,no binding
3,DRGRDDLV,no binding
4,AATTDDAV,no binding
5,SGRGNAAD,no binding
6,ATTKSDGV,no binding
7,VEGGTDVA,no binding
8,DAGTGSGA,no binding
9,YEGGTDVV,no binding
10,YRARGVVV,no binding
11,YRRRGDVV,binds
12,SREGGVVV,no binding
13,YTRGADVV,no binding
14,YEGTGDVV,no binding
15,YRRRGVVV,binds
16,YRRRGYVV,binds
17,YERRNDVV,binds
18,SGGRDSGV,no binding
19,AARADDSA,no binding
20,YRAEGYVV,binds
21,VGGGAAGV,no binding
22,YTEKTFSD,no binding
23,YRGRGFSD,binds
24,YRGRGFSA,binds
